Source: PubChem
Shown is part of a subset that was picked to be rich in hits.
KDM5B inhibitor: Primary screen for KDM5B Histone Demethylases FDH-coupled qHTS; KDM5B demethylase, FDH-coupled NADH fluorescence (FDH is formaldehyde dehydrogenase); Potency, µM (top dose mostly 57.7 µM), most hits filed as inhibitors; 2.6% of 220,000 active; active = well fitted inhibition curve with a large enough effect; also: 0% is about no effect; nearly all actives have a fitted effect of over 70% in size
Target sequence (Q9UGL1 whole entry, looked up): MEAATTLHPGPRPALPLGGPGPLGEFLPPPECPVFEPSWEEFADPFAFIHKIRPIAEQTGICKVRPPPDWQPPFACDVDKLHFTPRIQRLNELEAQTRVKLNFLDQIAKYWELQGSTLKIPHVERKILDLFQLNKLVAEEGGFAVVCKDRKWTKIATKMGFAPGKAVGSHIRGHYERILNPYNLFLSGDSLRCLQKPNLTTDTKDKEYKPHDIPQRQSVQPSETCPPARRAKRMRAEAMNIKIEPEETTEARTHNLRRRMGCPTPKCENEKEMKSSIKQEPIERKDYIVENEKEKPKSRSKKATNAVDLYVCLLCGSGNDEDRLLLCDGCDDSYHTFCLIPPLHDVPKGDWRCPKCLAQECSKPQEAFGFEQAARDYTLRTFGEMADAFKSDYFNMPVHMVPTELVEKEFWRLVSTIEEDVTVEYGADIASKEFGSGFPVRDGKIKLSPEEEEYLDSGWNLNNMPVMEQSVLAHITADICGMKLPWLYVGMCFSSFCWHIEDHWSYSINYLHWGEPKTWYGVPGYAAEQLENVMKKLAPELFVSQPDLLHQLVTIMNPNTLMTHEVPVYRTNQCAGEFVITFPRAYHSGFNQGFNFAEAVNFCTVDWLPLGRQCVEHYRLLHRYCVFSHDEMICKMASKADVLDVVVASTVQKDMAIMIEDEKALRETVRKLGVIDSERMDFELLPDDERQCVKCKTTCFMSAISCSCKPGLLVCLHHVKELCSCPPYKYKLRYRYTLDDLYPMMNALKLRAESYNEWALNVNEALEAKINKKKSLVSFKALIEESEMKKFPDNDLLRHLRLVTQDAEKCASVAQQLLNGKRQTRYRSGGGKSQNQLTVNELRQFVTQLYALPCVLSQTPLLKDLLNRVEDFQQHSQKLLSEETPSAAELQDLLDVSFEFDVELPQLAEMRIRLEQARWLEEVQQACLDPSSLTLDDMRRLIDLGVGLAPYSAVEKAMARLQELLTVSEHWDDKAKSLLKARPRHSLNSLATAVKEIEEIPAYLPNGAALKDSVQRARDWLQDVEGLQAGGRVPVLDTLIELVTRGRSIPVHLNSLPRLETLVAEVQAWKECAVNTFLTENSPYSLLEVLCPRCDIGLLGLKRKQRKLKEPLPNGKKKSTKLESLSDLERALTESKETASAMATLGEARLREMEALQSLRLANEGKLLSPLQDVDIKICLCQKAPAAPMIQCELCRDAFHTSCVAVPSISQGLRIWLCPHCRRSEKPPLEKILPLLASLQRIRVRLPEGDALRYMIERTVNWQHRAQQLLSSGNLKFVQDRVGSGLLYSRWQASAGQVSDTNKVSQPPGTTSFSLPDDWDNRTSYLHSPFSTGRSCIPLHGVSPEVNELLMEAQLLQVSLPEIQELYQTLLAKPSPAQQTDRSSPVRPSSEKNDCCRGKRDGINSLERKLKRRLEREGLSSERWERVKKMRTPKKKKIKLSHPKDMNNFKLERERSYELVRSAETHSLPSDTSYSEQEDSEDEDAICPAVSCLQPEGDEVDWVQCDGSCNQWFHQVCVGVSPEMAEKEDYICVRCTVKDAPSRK
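Here, H3K4me3 peptide (12.5 µM in substrate mix) is demethylated by KDM5BΔAP, 200 nM final, after 10 min compound exposure. Formaldehyde product is coupled through FDH (0.25 U/mL in mix) to NADH fluorescence; 30-min ΔRFU feeds dose-response curves.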
* marks the source's active call; other numbers are inactive results; i = inactive. Potency is read from the fitted curve at half-maximal effect.

SMILES | KDM5B inhibitor
Cn1nc(C(=O)NCC(=O)N2CCCCCNC(=O)CC2c2ccccc2)c2ccccc21 (centres undefined) | 28µM*
CCc1ccc(NC(=O)CCCn2cnc3c2c(=O)n(C)c(=O)n3C)cc1 | i
CCCn1nc(C(=O)N(C)Cc2cccs2)c2ccccc2c1=O | i
CCOc1ccc(C(C)(C)C)cc1S(=O)(=O)NCc1ccco1 | i
CC1(C(=O)NCCN2CCCCC2)CCCCC(=O)N1 (centres undefined) | i
O=C(CCc1cccnc1)Nc1ccc(Cl)cc1F | i
Cc1ccc(C(=O)Nc2ccccc2C(F)(F)F)c(Cl)c1 | i
COc1ccc(-c2nc(CSCC(=O)N3CCc4ccccc43)co2)cc1 | i
O=C(c1ccc([N+](=O)[O-])cc1Cl)N1CCN(c2ccccn2)CC1 | i
Cc1ccccc1CC(=O)Nc1cc(S(=O)(=O)N2CCOCC2)ccc1N1CCOCC1 | i
Cn1ncc(N2CCC(CNC(=O)c3cccc4ncccc34)C2)cc1=O (centres undefined) | i
COc1ccc(OCC2(C)COc3ccc(C(=O)NCC(C)C)cc3N2)cc1 (centres undefined) | 25µM*
O=C(NCc1ccc(F)cc1)C1CCCN(C(=O)NCc2ccccc2)C1 (centres undefined) | i
Cc1ccc(CN2CC[C@@H]3[C@H]2C(=O)NC[C@H](CCC(=O)N2CCN(C)CC2)N3C)cc1 | i
CCOC(=O)c1cnn(-c2ncnc3sc4c(c23)CCC4)c1N | i
CN1[C@@H](CCC(=O)NCc2ccccc2)CNC(=O)[C@@H]2[C@H]1CCN2Cc1ncc[nH]1 | i
COc1ccccc1-c1[nH]nc2ncc(C(=O)Nc3ccc4[nH]ccc4c3)nc12 | i
CC(=O)N1CCN(c2cncc(C(=O)N3CCOCC3)n2)CC(O)C1 (centres undefined) | 22µM*
CN(Cc1ccccc1)C(=O)C1CCC(C(=O)N(C)Cc2ccccc2)CC1 (centres undefined) | i
Cc1ccc(S(=O)(=O)N(C)CCc2noc(-c3ccccc3F)n2)c2nsnc12 | i
O=C(Cn1cccc1-c1nc(-c2ccc(F)cc2)no1)NCc1ccc(Cl)cc1 | i
Cc1ncccc1Oc1ncnc(N2CCC3(CC(=O)NC3=O)C2)c1C (centres undefined) | i
COCCCn1c(C)cc(C(=O)N2CC(COC)C3(CCNCC3)C2)c1C (centres undefined) | 32µM*
Cc1nc2scc(C)n2c(=O)c1S(=O)(=O)N1CCN(c2ccccc2)CC1 | i
O=C(NCc1cccs1)c1ccc(CSc2nc3ccncc3n2Cc2cccc(F)c2)cc1 | i
SMILES | KDM5B inhibitor
Cc1ccc2oc(=O)cc(CN3CCN(c4ccccn4)CC3)c2c1 | i
CCCNC(=O)Nc1ccc2nc(N3CCOCC3)cc(C)c2c1 | i
COCCCNc1cc(-c2cccc(C(F)(F)F)c2)nc2c(C)noc12 | i
CC1CCCC(NC(=S)Nc2ccccc2)C1C (centres undefined) | i
COc1ccc(C(CNC(=O)CN2CCNC(=O)C2)c2c[nH]c3ccccc23)cc1 (centres undefined) | i
CCCCCCNc1nc2c(c(=O)[nH]c(=O)n2C)n1CCCc1ccccc1 | i
Cc1ccc(C)c(NC(=O)CN2CCC(C(=O)N3CCCC3)CC2)c1 | i
COc1ccccc1-c1cc2c(nc1-c1ccccc1)nc(C(=O)NC1CCN(C)CC1)n2C | 28µM*
Cc1ccc(-c2cnc(CCC(=O)Nc3ccn(C)n3)o2)cc1C | i
Cc1cccc(-c2noc([C@@H]3Cc4nc[nH]c4CN3C(=O)c3ccc(F)cc3)n2)c1 | i
CCCc1noc(-c2ccn3c(CNC(=O)c4ccc5[nH]ccc5c4)nnc3c2)n1 | i
O=C(NC1CCN(c2cc(-c3cccs3)[nH]n2)C1)c1ccc(F)cc1Cl (centres undefined) | 16µM*
CC(C)NC(=O)C1CCCN(c2nc3ncccc3o2)C1 (centres undefined) | 20µM*
NC(=O)c1ccc(CNC(=O)c2ccc(C(F)(F)F)cc2)cc1 | i
Oc1ccc(Cl)cc1C=NCc1cccc(Cl)c1 | i
COc1ccccc1CCNC(=O)Nc1cccc(CN2CCOC2=O)c1 | i
O=C(O)C1CNCCN(C(=O)c2nc3ccc(F)cc3[nH]2)C1 (centres undefined) | i
COc1ccc(NC(=O)C2(C)CN(C)Cc3ccc(NCc4ccccc4)nc32)cc1 (centres undefined) | 32µM*
Cn1nccc1C(=O)N1CCCC(c2nnnn2C)C1 (centres undefined) | i
O=C(Nc1cccc(-c2nnc3n2CCCC3)c1)c1ccc(F)cc1 | i
CN(C)CCOCC1(C)COc2ccc(C(=O)NCc3cccc(F)c3)cc2N1 (centres undefined) | 40µM*
Cc1ccc(N2CC(c3noc(-c4ccc(F)cc4)n3)CC2=O)cc1 (centres undefined) | i
Cn1nc(C(=O)OCC(=O)c2c[nH]c3ccccc23)c2ccccc2c1=O | i
CNc1c(NC(=O)Nc2ccc(Br)cc2F)c(=O)oc2ccccc12 | i
Cc1cccc(-c2nc(CSc3nc(C)c(C)c(=O)[nH]3)c(C)o2)c1 | i
SMILES | KDM5B inhibitor
CC(C)c1ccc(Nc2c(-c3ccsc3)nc3ccc(Cl)cn23)cc1 | i
COc1ccccc1-c1nc(C(=O)NCc2ccc3c(c2)OCO3)n2ccncc12 | 32µM*
O=C(Cn1cccc1-c1nc(-c2ccc3c(c2)OCO3)no1)N1CCCc2ccccc21 | 32µM*
c1cc(-c2cc(-c3ccncc3)c3cncn3c2)c2[nH]ncc2c1 | i
CN1C(=O)c2cccn2CC1CNC(=O)CCc1ccccc1 (centres undefined) | i
CCOC(=O)c1oc2ccccc2c1Cn1cc(C(F)(F)F)ccc1=O | i
O=C(Cn1ccn2nc(-c3ccccc3)c(CO)c2c1=O)Nc1cc(Cl)cc(Cl)c1 | i
O=S(=O)(NCc1cccs1)c1ccc2ccccc2c1 | i
CC(=O)N1CCC(N2C[C@H](NC(=O)c3ccoc3C)[C@@H](C3CC3)C2)CC1 | i
FC(F)(F)c1ccc(-c2noc([C@@H]3Cc4nc[nH]c4CN3Cc3cc4ccccc4o3)n2)cc1 | 25µM*
O=C(NCc1ccc(F)cc1)C1(Cc2nc3ccccc3s2)CCCC1 | i
COc1ccc(CN2CC[C@H](c3nnc(-c4ccncc4)o3)C2)cc1 | i
O=C(Nc1ccc(F)cc1)c1cccn2cncc12 | i
CCOc1ccc(/C(O)=C2\C(=O)C(=O)N(Cc3ccco3)C2c2ccccc2)cc1Cl (centres undefined) | i
CN(C)CCn1cc(C(=O)c2cc(F)ccc2O)cc1-c1nc2ccccc2c(=O)[nH]1 | i
Cc1ccc(C)c(NC(NC(=O)c2ccc(Br)cc2)C(Cl)(Cl)Cl)c1 (centres undefined) | i
Cc1ccc(CC(=O)NC2CCC(C)CC2)cc1C (centres undefined) | i
N#Cc1ccc(C(=O)NCc2nnc3ccc(-c4ccc(F)cc4)nn23)cc1 | 28µM*
COc1ncccc1-c1cnc2[nH]cc(CC(=O)Nc3ccccn3)c2c1 | 35µM*
COc1ccc(-c2c(NC(=O)c3cccs3)oc3ccccc3c2=O)cc1 | i
Cc1ccc(-c2noc([C@@H]3Cc4nc[nH]c4CN3C(=O)Nc3ccc(Cl)cc3)n2)cc1 | i
Cc1ccc(Cl)cc1NC(=O)C1CC(=O)N(C2CCCCC2)C1 (centres undefined) | i
